For experiment [1], the target named is Ubiquitin carboxyl-terminal hydrolase 1 (Homo sapiens) (UniProt O94782). As to the kind of experiment: Inhibitors of USP1/UAF1: Pilot qHTS (AID 504865). Also: nearly all actives have a fitted effect of over 35% in size. Also: potency is read from the fitted curve at half-maximal effect. The method, boiled down:
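Kinetic fluorescence assay: 1nM USP1/UAF1, 15 min compound preincubation, then 150nM Ub-Rho; 480/540 nm.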
For orientation: In qHTS, concentration-response curves come from the screen itself.

The nature of experiment [2]: S16 Schwann cell viability assay (CellTiter-Glo assay) (AID 624031).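 Also: native untransfected S16 rat Schwann cells; plate controls were DMSO-treated cells for no effect and cell-free wells for full effect; nearly all actives have a fitted effect of over 70% in size.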 The procedure, abridged: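 Cells were seeded at 500-750 per well in phenol red-free DMEM with 10% FBS and left overnight. Compounds or DMSO were pinned in, incubation ran 24 h at 37 °C/5% CO2, then CellTiter-Glo reagent was added and luminescence measured.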
On the technique in general: ATP-based viability assays read luminescence as a measure of living cells.

Experiment [3] is described as follows: S16 Schwann cell PMP22 intronic element firefly luciferase assay (AID 624032). Also: nearly all actives have a fitted effect of over 30% in size. Also: potency is read from the fitted curve at half-maximal effect. The procedure, abridged: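 Luciferase reporter of PMP22 intronic-element expression in stably transfected S16 rat Schwann cells, read by ONE-Glo luminescence after 24 h compound exposure at 37 C. Activity scaled between DMSO (0%) and positive-control PTC124; concentration-effect curves quality-classified.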

Experiment [4] can be described thus: S16 Schwann cell PMP22 intronic element beta-lactamase assay (AID 624044; calls by dose curve; also: nearly all actives have a fitted effect of over 15% in size; also: potency is read from the fitted curve at half-maximal effect;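 as to ratio activity, negative = inhibition: 0% = DMSO and -100% = potassium clavulanate positive control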). Particulars: S16 rat Schwann cells, PMP22 element beta-lactamase FRET, 24 h; ratio activity, negative = inhibition: at 38.3 µM (top of the series). The method, boiled down:
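Rat S16 Schwann cells with beta-Lac driven by a PMP22 intronic element, compound-treated 24 h at 37 °C. LiveBLAzer FRET B/G read: 460 nm normalized to potassium clavulanate vs DMSO; 535 nm FRET as viability; concentration-effect curves classified.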

The test system of a further experiment is DIV17. Nature of the experiment: qHTS profiling for inhibitors of Plasmodium falciparum proliferation (AID 504749). Also: nearly all actives have a fitted effect of over 60% in size. Also: potency is read from the fitted curve at half-maximal effect.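 As to activity, negative = inhibition: 0% = DMSO vehicle and full inhibition = artemisinin control.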 Particulars: P. falciparum in erythrocytes, SYBR Green DNA, 72 h; series mostly up to 28.7 µM. The method, boiled down: (§1)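 Infected RBCs, 0.3% parasitemia/2.5% Hct final; cpd 72 h, 37 C, 5% CO2; lysis buffer with saponin/triton/SYBR Green I, o/n RT dark; FI 485/535; norm. to artemisinin (0.29 uM) and DMSO.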

In a further experiment the test system is W2. The description is as above. Particulars: P. falciparum in erythrocytes, SYBR Green DNA, 72 h; series mostly up to 28.7 µM. The method, boiled down:
as §1

The target in experiment [5] is Tumor susceptibility gene 101 protein (Homo sapiens) (UniProt Q99816). As to the kind of experiment: qHTS Assay for Iinhibitors of HIV-1 Budding by Blocking the Interaction of PTAP/TSG101: Hit Validation (AID 651600). Also: % is scaled to controls: 0 for no effect and ±100 for the full control effect; nearly all actives have a fitted effect of over 70% in size. The procedure, abridged:
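Displacement of a FITC-labeled PTAP-motif peptide (50 nM) from the Tsg101 binding domain (10 uM) was monitored by fluorescence polarization after a 20 min room-temperature incubation.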

Experiment [6] is described as follows: Confirmation and Secondary Assay for Modulators of Hemoglobin Beta Chain Splicing at IVS2 654 locus (AID 910).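 Also: HeLa cells stably carrying EGFP split by mutant beta-globin IVS2-654 intron; per-well total GFP intensity by laser scanning cytometry after 2-day treatment; % of control where 0% means no effect.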 The procedure, abridged: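 Readout: per-well total peak green fluorescence (488 nm ex, 500–520 nm em) from objects 5–250 µm, reflecting correct splicing of an EGFP-654 reporter. Compounds were applied for 2 days at 37 °C to overnight-plated HeLa EGFP-654 cells; controls were DMSO and 500 nM IVS2-654 PNA.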

Experiment [7] has as its target Cytochrome P450 3A4 (Homo sapiens) (UniProt P08684). As to the kind of experiment: qHTS Assay for Inhibitors and Substrates of Cytochrome P450 3A4 (AID 884). Also: % is scaled to controls: 0 for no effect and ±100 for the full control effect; nearly all actives have a fitted effect of over 50% in size. The method, boiled down:
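20 nM human CYP3A4 with 25 uM Luciferin-PPXE (at KM) in 200 mM KPO4, preincubated 10 min with compound; NADPH regeneration started a 60 min RT reaction. Luciferin detected by luminescence, normalized to 57 uM ketoconazole as full inhibition.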

Results filed as inconclusive are left out. The source made the active and inactive calls. Unless noted, calls follow the shape of the dose curve; as a rule, active = well fitted curve in the direction sought with a large enough effect; inconclusive = small, poorly fitted or top-dose-only effect, or another doubt; inactive = no such curve, though single readings can be large; an effect the other way counts as inactive or inconclusive.

Chain of Ubiquitin carboxyl-terminal hydrolase 1 (Homo sapiens) (O94782 whole entry, looked up): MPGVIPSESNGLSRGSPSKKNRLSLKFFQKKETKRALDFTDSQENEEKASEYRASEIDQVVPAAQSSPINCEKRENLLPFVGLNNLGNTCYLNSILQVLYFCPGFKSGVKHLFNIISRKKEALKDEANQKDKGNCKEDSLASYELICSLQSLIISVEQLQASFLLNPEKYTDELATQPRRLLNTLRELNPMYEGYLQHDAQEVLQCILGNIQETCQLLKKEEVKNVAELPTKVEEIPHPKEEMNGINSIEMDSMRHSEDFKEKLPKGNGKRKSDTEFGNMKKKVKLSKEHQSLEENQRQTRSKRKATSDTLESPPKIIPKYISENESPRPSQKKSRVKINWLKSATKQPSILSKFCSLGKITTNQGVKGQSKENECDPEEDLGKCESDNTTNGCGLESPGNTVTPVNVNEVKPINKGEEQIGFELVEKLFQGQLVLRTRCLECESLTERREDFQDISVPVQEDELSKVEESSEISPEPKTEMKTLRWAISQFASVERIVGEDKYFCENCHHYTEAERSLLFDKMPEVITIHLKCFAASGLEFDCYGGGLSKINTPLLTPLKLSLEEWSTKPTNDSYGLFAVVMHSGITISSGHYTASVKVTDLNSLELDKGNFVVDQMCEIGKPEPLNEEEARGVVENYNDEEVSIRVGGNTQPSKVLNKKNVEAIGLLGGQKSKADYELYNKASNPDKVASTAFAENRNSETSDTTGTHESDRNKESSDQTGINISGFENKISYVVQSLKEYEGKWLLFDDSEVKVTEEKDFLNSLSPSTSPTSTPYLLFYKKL
Chain of Cytochrome P450 3A4 (Homo sapiens) (P08684 whole entry, looked up): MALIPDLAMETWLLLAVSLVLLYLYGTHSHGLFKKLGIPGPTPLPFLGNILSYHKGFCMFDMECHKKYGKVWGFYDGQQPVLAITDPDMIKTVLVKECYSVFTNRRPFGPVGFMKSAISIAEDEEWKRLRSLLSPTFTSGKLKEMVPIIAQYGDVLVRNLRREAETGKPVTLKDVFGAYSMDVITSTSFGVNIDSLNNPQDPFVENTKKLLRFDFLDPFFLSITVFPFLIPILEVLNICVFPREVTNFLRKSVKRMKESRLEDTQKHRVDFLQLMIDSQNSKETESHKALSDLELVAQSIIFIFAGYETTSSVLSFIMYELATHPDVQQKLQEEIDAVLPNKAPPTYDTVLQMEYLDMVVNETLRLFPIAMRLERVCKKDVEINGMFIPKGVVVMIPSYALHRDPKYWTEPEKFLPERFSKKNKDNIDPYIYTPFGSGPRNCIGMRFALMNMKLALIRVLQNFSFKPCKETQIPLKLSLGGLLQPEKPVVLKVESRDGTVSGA
Chain of Tumor susceptibility gene 101 protein (Homo sapiens) (Q99816 whole entry, looked up, the tested form may be a part): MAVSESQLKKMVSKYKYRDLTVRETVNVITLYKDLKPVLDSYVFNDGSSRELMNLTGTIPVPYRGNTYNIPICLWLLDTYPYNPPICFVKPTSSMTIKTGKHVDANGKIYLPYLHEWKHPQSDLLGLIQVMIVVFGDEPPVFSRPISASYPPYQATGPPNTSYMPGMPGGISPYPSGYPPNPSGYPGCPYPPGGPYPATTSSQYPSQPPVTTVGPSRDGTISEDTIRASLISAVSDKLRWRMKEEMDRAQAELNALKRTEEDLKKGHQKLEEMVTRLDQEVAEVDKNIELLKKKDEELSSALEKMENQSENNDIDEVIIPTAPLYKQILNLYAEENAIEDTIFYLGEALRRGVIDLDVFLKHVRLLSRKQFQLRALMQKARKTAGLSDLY

With `C=C(NCc1ccccc1)c1ccccc1O`, the Potency result (in [1]; in experiment [2]; in experiment [3]; in experiment [4]; in the experiment on DIV17; in the experiment with W2) was “inactive” throughout.

On to `CO/N=C(/C(=O)N[C@@H]1C(=O)N2C(C(=O)O)=C(CSc3nc(C)c(CC(=O)O)s3)CS[C@H]12)c1csc(N)n1`, for which the Potency result (in experiment [1]; in experiment [2]; in [3]; in [4]; in the experiment on DIV17; in the experiment with W2) was “inactive” each time.

`C=CC1CN2CCC1CC2[C@@H](O)c1ccnc2ccc(OC)cc12` (stereo not given in full): the Potency result in [2] and in experiment [4] was “inactive” in each case. The Potency in experiment [3] is 32200 nM (active); in the experiment on DIV17 it was 135 nM (active); with W2, 190 nM (active).

With `COc1cccc2c1C(=O)c1c(O)c3c(c(O)c1C2=O)C[C@@](O)(C(=O)CO)C[C@@H]3OC1CC(N)C(O)C(C)O1` (stereo not given in full), the Potency was 50100 nM (active) in [1], 354 nM (active) in [4], 1690 nM (active) with DIV17 and 675 nM (active) in the experiment with W2. Moreover, the Potency entry in experiment [2], in experiment [3] and in experiment [5] was “inactive” throughout.

`CC(C)(C)C(=O)OCC(=O)C1CCC2C3CCC4=CC(=O)CCC4(C)C3CCC12C` (stereo not given): the Potency entry (in experiment [1]; in experiment [4]; in the experiment on DIV17; in the experiment with W2) was “inactive” throughout.

Consider `COC(c1ccccc1)(c1ccccc1)C(Oc1nc(C)cc(C)n1)C(=O)O` (stereo not given), for which the Potency entry (in [1]; in experiment [2]; in experiment [3]; in [4]; in the experiment with DIV17; in the experiment with W2) was “inactive” each time.

As for `C=NC(C(=O)NC1C(=O)N2C1SC(C)(C)C2C(=O)O)c1ccccc1` (stereo not given), the Potency result (in [6]; in experiment [2]; in experiment [3]; in experiment [4]; in the experiment with DIV17; with W2) was “inactive” throughout.

With `O=C1CC[C@H](C(=O)N[C@@H]2C[C@H]2c2ccccc2)N1`, the Potency result (in [1]; in experiment [2]; in experiment [3]; in [4]; with DIV17; with W2) was “inactive” each time.

As to `NC(C(=O)O)c1ccc(O)cc1` (stereo not given), the Potency result (in experiment [1]; in experiment [2]; in experiment [3]; in experiment [4]; with DIV17; with W2) was “inactive” each time.

`CC(O)C1CCC2C3CCC4CC(O)CCC4(C)C3CCC12C` (stereo not given): the Potency entry (in [1]; in [2]; in [4]; in the experiment with DIV17; with W2) was “inactive” in each case.

On to `CCCCN1CC(O)C(O)C(O)C1CO` (stereo not given), for which the Potency result (in [1]; in experiment [2]; in experiment [3]; in experiment [4]; with DIV17; in the experiment on W2) was “inactive” throughout.

For the compound `CC[C@@H]1/C=C(\C)C[C@H](C)C[C@H](OC)[C@H]2O[C@@](O)(C(=O)C(=O)N3CCCC[C@H]3C(=O)O[C@H](/C(C)=C/[C@@H]3CC[C@H](Cl)[C@H](OC)C3)[C@H](C)[C@@H](O)CC1=O)[C@H](C)C[C@@H]2OC`, the Potency entry (in [1]; in experiment [2]; in experiment [3]; in experiment [4]; in the experiment with DIV17; in the experiment with W2) was “inactive” in each case.

With `NC[C@@H]1O[C@H](OC2[C@@H](CO)O[C@@H](OC3[C@H](O)[C@H](N)C[C@H](N)[C@H]3OC3O[C@H](CO)[C@@H](O)[C@H](O)[C@@H]3N)[C@H]2O)C(N)[C@H](O)[C@@H]1O` (stereo not given in full), the Potency result (in [2]; in [3]; in [4]; in the experiment with DIV17; in the experiment on W2) was “inactive” throughout.

On to `COc1cccc(OC)c1C(=O)NC1C(=O)N2C1SC(C)(C)C2C(=O)O` (stereo not given), for which the Potency result (in experiment [7]; in [6]; in [2]; in experiment [4]; with DIV17; in the experiment with W2) was “inactive” in each case.

As to `CC(=O)OCC(=O)[C@@]1(O)CCC2C3CCC4=CC(=O)C=CC4(C)C3C(O)C[C@]21C` (stereo not given in full), the Potency entry in experiment [7], in [6], in [1], in [2], in [3] and in [4] was “inactive” throughout. Also, the Potency result in the experiment on DIV17 and in the experiment on W2 was “inactive” in each case.

In the case of `CC(C)C[C@@H](NC(=O)[C@@H](Cc1ccccc1)NC(=O)c1cnccn1)B(O)O`, the Potency entry in [1] and in experiment [2] was “inactive” each time. For the same compound, the Potency was 5.1 nM (active) in experiment [3], 22.4 nM (active) in [4], 426 nM (active) with DIV17 and 60.1 nM (active) in the experiment on W2.

In the case of `CC1(C)OC[C@@H]2O[C@@]3(C(=O)O)OC(C)(C)O[C@@H]3[C@@H]2O1`, the Potency result (in experiment [1]; in [2]; in experiment [3]; in experiment [4]; in the experiment with DIV17) was “inactive” each time.

As to `CC1(C)C2CC[C@]1(C)[C@@H](O)C2`, the Potency entry (in [1]; in [2]; in [4]; in the experiment with DIV17; with W2) was “inactive” in each case.

Take `O=C1NC(=O)C2C3C=CC(C3)C12` (stereo not given): the Potency entry (in experiment [1]; in [3]; in [4]; in the experiment with DIV17; with W2) was “inactive” throughout.

Turning to `O=C(O)CC(O)CC(O)/C=C/c1c(C2CC2)nc2ccccc2c1-c1ccc(F)cc1` (stereo not given), the Potency result (in experiment [1]; in [2]; in experiment [4]; with DIV17; with W2) was “inactive” each time.

Take `C=C[C@H]1CN2CCC1C[C@H]2[C@H](O)c1ccnc2ccc(OC)cc12` (stereo not given in full): the Potency entry in [2] and in experiment [3] was “inactive” throughout. Also, the ratio activity, negative = inhibition in experiment [4] is -10.4% (active). Besides, the Potency with DIV17 is 757 nM (active); in the experiment on W2, 338 nM (active).

Take `Nc1nc(F)nc2c1ncn2[C@@H]1O[C@H](CO)[C@@H](O)[C@H]1O`: the Potency entry (in experiment [1]; in experiment [2]; in experiment [3]; in experiment [4]; with DIV17; with W2) was “inactive” throughout.

On to `OCCOC[C@H]1O[C@H](OCCO)[C@H](OCCO)[C@@H](OCCO)[C@@H]1OCCO` (tested in a mixture with another compound), for which the Potency result (in experiment [1]; in [2]; in [3]; with DIV17; in the experiment with W2) was “inactive” in each case.

These data come from PubChem BioAssay (NCATS).
